Test results as given in PubChem BioAssay (NCI).
About 83,000 compounds went through this panel and 20% of them were active in at least one assay; those are over-represented in the sample as a whole.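 The endpoint reported here, percent growth, reads 100 for growth as untreated, 0 for no net growth and -100 for all cells dead.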 Active and inactive are the calls of the source.

System: LOX IMVI melanoma
Experiment: NCI-60 one-dose screen, 48 h (100 = growth as untreated, 0 = no growth, -100 = all killed)
Settings: 10 µM unless noted
Description: Growth inhibition of the LOX IMVI human tumor cell line is measured as a screen for anti-cancer activity. Cells are grown in 96 well plates and exposed to the test compound for 48 hours. Compounds are tested at a single concentration, which is 10^-5 M for most compounds. The reported endpoint is percent growth (GI% or GIPRCNT), where numbers from 0 - 100% represent growth inhibition, and numbers from -100% - 0 represent cell death. For example, a value of 40 represents 60% growth inhibition. A value of 0 means no net growth occurred over the course of the experiment. A value of -40 indicates 40% of cells at the beginning of the experiment died by the end of the experiment. A value of -100 means all cells are dead at the end of the experiment.
NCI-60 Human Tumor Cell Lines Screen was performed using the standard one-dose NCI protocol, which is described in more detail at https://dtp.cancer.gov/discovery_development/nci-60/default.htm.
Compounds with GIPRCNT values below 10 were considered active. Activity score was based on GIPRCNT using the following formula: […]
Score is 0 for GIPRCNT values of 100 or above, 50 for GIPRCNT values of 0, and 100 for GIPRCNT values of -100.

Structure (SMILES)	growth
CC(C)N1CCN(Cc2ccc3c(NNC(=O)c4ccccc4)nc4cc(F)ccc4n23)CC1	6.12% (active)
COc1cc(OC)c2sc(-c3ccc(-n4cncc4-c4ccc(OC)c(OC)c4)cc3)nc2c1	59.1% (inactive)
COc1ccccc1Nc1nc2c(s1)C1=CC[C@H]3[C@@H]4CC[C@H]([C@H](C)CCCC(C)C)[C@@]4(C)CC[C@@H]3[C@@]1(C)CC2	94% (inactive)
COc1ccc2c3c([nH]c2c1)C(=O)c1nc(C)ccc1C3=O	19.1% (inactive)
CCCC(=O)NC(c1ccc2c(c1)OCO2)c1ccc2cccnc2c1O (stereo not given)	12% (inactive)
C=CCn1c(SCC(=O)Nc2ccc(C(=O)/C=C/c3cc4cc(OC)ccc4nc3Cl)cc2)nnc1-c1ccc(Br)cc1	82.6% (inactive)
COc1ccc(C(=O)Nc2ncc(Cc3cccc(Cl)c3)s2)cc1OC	7.25% (active)
C=CCn1c(SCC(=O)NCc2cc(C)c(O)c(C)c2)nc2ccc(Cl)cc2c1=O	100% (inactive)
Cc1ccc(/C=N/Nc2nc(Nc3ccccc3)nc(-n3nc(C)cc3C)n2)cc1	32.6% (inactive)
O=C(Cn1c(=O)sc2ccccc21)NNS(=O)(=O)c1ccccc1[N+](=O)[O-]	96.4% (inactive)
COc1cnc2c(c1)C(=O)c1c-2n(CCCNCCO)c(=O)c2ccncc12	-40.5% (active)
CCn1c(=S)[nH]c2c(=O)n(C)c(=O)n(C)c21	98.8% (inactive)
CCN(c1ccc(Cl)cc1)c1nc(-c2ccc([N+](=O)[O-])cc2)cs1	93% (inactive)
O=C1c2cccc3cccc(c23)C(=O)N1N1C(=O)c2cccc3c(N4CCOCC4)ccc(c23)C1=O	90.2% (inactive)
S=C(Nc1ccc(-c2nc(N3CCOCC3)c3cccn3n2)cc1)Nc1cccnc1	30.8% (inactive)
COc1ccc(/C=N/C2=C(C#N)C(c3cccc(Cl)c3)c3c(ccc4ccccc34)O2)cc1 (stereo not given)	26.7% (inactive)
CCN1CCN(c2cc(C(=O)Nc3nc(-c4cc(OC)c(OC)c(OC)c4)cs3)cc(C(F)(F)F)c2)CC1	38.6% (inactive)
CC(=O)OCc1nc(C#N)c(N(C)C)o1	99.2% (inactive)
O=C(/C=C/c1ccccc1)c1cccc(OCCCOc2cccc(C(=O)/C=C/c3ccccc3)c2)c1	58.1% (inactive)
CCOC(=O)c1c(C)nc2c(c1N)CC(=O)N2Cc1cc(F)cc(Cl)c1	96.5% (inactive)

Structure (SMILES)	growth
Cn1cc(-c2csc(-c3ccc(Cl)cc3)n2)c2cccnc21	1.66% [100 µM] (active)
COc1cc(CNC(=O)/C=C/C=C/c2ccc3c(c2)OCO3)ccc1OCc1cn(-c2ccc(C)c(C)c2)nn1	88.1% (inactive)
CCO/C=N/C1=C(C#N)C(c2ccc(OC)cc2)c2sc3c(F)cccc3c2O1 (stereo not given)	32.2% (inactive)
CCCCC[C@@H]1Cc2cc(O)c(C(=O)O)c3c2[C@H](C[C@]2(OC[C@@H](CC(=O)[C@@](C)(CC)C(=O)OC)[C@@H]2C)O3)O1	103% (inactive)
C[C@]12C=CC(=O)C=C1CCC1C2[C@@H](O)C[C@@]2(C)C1CC[C@]2(O)C(=O)COC(=O)CCC(=O)O (stereo not given in full)	102% (inactive)
CCCCC(=O)c1ccco1	99.6% (inactive)
CO/N=C(/C)c1ccc(NC(=O)CSc2nnc(-c3ccncc3)n2-c2ccccc2)cc1	65.5% (inactive)
CN[C@]12CC3(C=CC(=O)C=C3)O[C@@]1(Cc1ccc(OC)cc1)N(C)C(=O)N2	-50% (active)
COc1ccc(OC)c(C(=O)/C=C/c2cc3c(c(OC)c2OC)OCO3)c1	47.8% (inactive)
O=C(Nc1ccc(-c2nc(N3CCOCC3)c3cccn3n2)cc1)Nc1cccnc1	-1.37% (active)
O=C1/C(=C\c2cn(-c3ccccc3)nc2-c2ccc(-c3cccs3)cc2)CCc2ccccc21	56.9% (inactive)
CCCCCCC1(C)NCCO1 (stereo not given)	103% (inactive)
Cn1ccc2c3c(ccc21)CC3=O	119% (inactive)
Fc1ccc(Nc2nc3nonc3nc2Nc2ccc(I)cc2)cc1	-26.9% (active)
CN1CCN(c2ccc(C(=O)Nc3cccc(C#Cc4cccc5[nH]nc(N)c45)c3)cc2C(F)(F)F)CC1	-93.8% (active)
COc1cccc([C@H]2c3[nH]c4ccccc4c3C[C@H]3C(=O)N(CCCCCCC(=O)NO)CC(=O)N23)c1	49.4% (inactive)
O=C(CCc1nnc(Cn2cnc3nc[nH]c3c2=O)o1)c1nc2ncccc2[nH]1	88.1% (inactive)
COc1ccc(Cc2cc(-c3ccccc3)nn(Cc3ccccc3)c2=O)cc1OC	48.4% (inactive)
COc1ccc(-c2nc3c(c(-c4ccccc4)nn3-c3ccccc3)c(-c3ccc(N4CCN(C)CC4)cc3)c2C#N)cc1	69.2% (inactive)
COc1cc2c(c(OC)c1OC)-c1ccc(OC)c(=O)cc1[C@@H](NC(=O)CCl)CC2	-18.2% (active)
